From article PMC13494018
A number with no mark means an inactive call. How the calls were made is not given here.

Target: CD276, Q5ZPR3
Sequence (Q5ZPR3 whole entry): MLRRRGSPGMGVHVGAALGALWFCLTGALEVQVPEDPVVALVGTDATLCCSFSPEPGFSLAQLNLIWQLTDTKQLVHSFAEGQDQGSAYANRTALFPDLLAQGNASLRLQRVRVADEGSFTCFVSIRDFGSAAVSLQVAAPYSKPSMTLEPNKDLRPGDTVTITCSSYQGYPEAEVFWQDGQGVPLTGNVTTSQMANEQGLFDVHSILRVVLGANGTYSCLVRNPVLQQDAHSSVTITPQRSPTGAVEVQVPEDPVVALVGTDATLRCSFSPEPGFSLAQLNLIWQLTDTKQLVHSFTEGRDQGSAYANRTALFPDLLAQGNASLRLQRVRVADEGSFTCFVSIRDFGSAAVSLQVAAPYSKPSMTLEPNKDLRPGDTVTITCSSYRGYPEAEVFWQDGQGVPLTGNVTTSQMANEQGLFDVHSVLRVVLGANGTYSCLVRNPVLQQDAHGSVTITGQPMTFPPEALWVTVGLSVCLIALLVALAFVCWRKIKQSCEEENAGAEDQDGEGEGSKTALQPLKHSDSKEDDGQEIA

Row | Binder | binding in a display sort
1 | design_488_244881a1-ba0c-4c08-ad9c-1f64cf93580a_1393_dldesign_0_cycle1_af2pred (protein) SPADEVAARLNALLGAAIKALAADPAAGLALAEEARRLAEELAKKYPTPEVKRVAEAAKKMADAIGAAAQAQLAAAQA | not found
2 | design_488_244881a1-ba0c-4c08-ad9c-1f64cf93580a_1486_dldesign_0_cycle1_af2pred (protein) SAAGQLALDTAKTFMQQAKELAKQDPQLALAALQSAKLAADGAIADPATAAQGKALKAEVKAQEAAVKAAAAAAA | not found
3 | design_488_244881a1-ba0c-4c08-ad9c-1f64cf93580a_1644_dldesign_0_cycle1_af2pred (protein) KEAVVREAGEALEELLRYASRIDPAEGARLVAEASRILRQAVLGDEEEAEEARERVERLREEARERAEAA | not found
4 | design_488_244881a1-ba0c-4c08-ad9c-1f64cf93580a_1684_dldesign_0_cycle1_af2pred (protein) AAATAQAKADAAKAKAAVESGQDTSALATGHLLRAYSLDPAVADATLAELKALAAGRGTAVATQAIANFAAGVA | not found
5 | design_488_244881a1-ba0c-4c08-ad9c-1f64cf93580a_1769_dldesign_0_cycle1_af2pred (protein) GEEAKKLKEKADELFAKAKAVLEDPTATKEELTEAAIYASEAAVLYLKAAGLASPEEREEYLKKAVEASKIAIELAAKA | not found
6 | design_488_244881a1-ba0c-4c08-ad9c-1f64cf93580a_1793_dldesign_0_cycle1_af2pred (protein) EAEELLARARAVEERGAELAAAAEALASVPGAASLKAHVAQALRAAQQAREAVADPEEATRLLRAAEASLRNAELVLEGMKIQAA | not found
7 | design_488_244881a1-ba0c-4c08-ad9c-1f64cf93580a_1807_dldesign_0_cycle1_af2pred (protein) AEEEESRRRAEGAKAFLDQILAAAQASASNPAALAALAASAEANAKSVAAAASPEYAKEVRDYAAKVVAQINALAA | not found
8 | design_488_244881a1-ba0c-4c08-ad9c-1f64cf93580a_1921_dldesign_0_cycle1_af2pred (protein) DKATLAAQAQAVVNATKIAVEAAEKAIKEGDKEAAKKAAEGLKQMVEVAEAMAKQLEAAGADQAVIDAVKEAAEAAKKAAEKAEKFA | not found
9 | design_488_244881a1-ba0c-4c08-ad9c-1f64cf93580a_1954_dldesign_0_cycle1_af2pred (protein) AAAQEVAQTAAIMDAALIAAKQSPELLKEMMDVAVAHTKASADPAATLAVLKEKAAKIAEEGTPEAAKIAKAAVAEAA | not found
10 | design_488_244881a1-ba0c-4c08-ad9c-1f64cf93580a_2073_dldesign_0_cycle1_af2pred (protein) GSMEELKERAKRIFEEANRVLARASRVATANPAALPLASRAIAEAVRAQELANEALKTDPETGKELLERAEEELREARRYLEEAEAA | not found
11 | design_488_244881a1-ba0c-4c08-ad9c-1f64cf93580a_2117_dldesign_0_cycle1_af2pred (protein) AAEEFAKKEAEKAAEVAKTGTPEEAKKAATKLAKKVADAFGVGEALRMLAIAMKMVADDPAKVAAMRAAAAEVQRAAL | not found
12 | design_488_244881a1-ba0c-4c08-ad9c-1f64cf93580a_2145_dldesign_0_cycle1_af2pred (protein) MKEEEVEKKIEEAAKIAGITMRVLKKLLPDDPFLATQLAMKVAVELGKKVGELAGSEEVEKRAYEAAIEAMMKAAV | not found
13 | design_488_244881a1-ba0c-4c08-ad9c-1f64cf93580a_2213_dldesign_0_cycle1_af2pred (protein) AEAQAALIAAKGYYYLAQSYYTHVANNPSLPAEEKKQAAKNAKEAAEKAEEYAKKAGPEAQPYAEKAKKYAEETKKLAEEYA | not found
14 | design_488_244881a1-ba0c-4c08-ad9c-1f64cf93580a_2241_dldesign_0_cycle1_af2pred (protein) GAALLAQAQALMKAANATAAAGDTATAAAAWADAAKKLAELAKEAAKEDPAYAATIQAMADMSKYIAEQAKA | not found
15 | design_488_244881a1-ba0c-4c08-ad9c-1f64cf93580a_2397_dldesign_0_cycle1_af2pred (protein) AVAAAEQRVKEAAAKVAKALADEPFDVIYAAIMKEGEKIGKETGLEKQIKAEAVKEAQAAFVARAKAQIAAA | not found
16 | design_488_244881a1-ba0c-4c08-ad9c-1f64cf93580a_2417_dldesign_0_cycle1_af2pred (protein) SAALEAAKQAYDDAAKAAEEAAKDPAVAETAAAAKKSLKAFADEMTAFIKASTDEADKQAAADTLKLYAKNITNQLKAAAAAA | not found
17 | design_488_244881a1-ba0c-4c08-ad9c-1f64cf93580a_2450_dldesign_0_cycle1_af2pred (protein) AEERERLTEKARLALEAAESLVAEAERTSPERAAALARSALRFAAEAERYAKEAGDEEIAARAREVRARAEAIL | binds (active)
18 | design_488_244881a1-ba0c-4c08-ad9c-1f64cf93580a_2479_dldesign_0_cycle1_af2pred (protein) SEEYIKEAEKLLKEAKEVAAVAKASGDPVALRGAAAFADAVKQVALAKAKKASEEVAKKLEEIAKEAEKLAKELRAAAAA | not found
19 | design_610_f34cc193-997c-4684-af32-2a8002718429_112_dldesign_0_cycle1_af2pred (protein) MEEVKEEVIKVIEEAAAKAKKAIEADPSTAWAHASAAYATASKAIIANAPKLSPEEMTEVGEVFLKNMKELTEHAKAVAAA | not found
